Experiments:
[1] = target: T1, Serine/threonine-protein kinase D2 (Homo sapiens) (UniProt Q9BZL6); conditions: at 1 µM;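 note: mean value of PRKD2 inhibition, from the GSK PKIS screening panel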
T1 sequence (whole entry): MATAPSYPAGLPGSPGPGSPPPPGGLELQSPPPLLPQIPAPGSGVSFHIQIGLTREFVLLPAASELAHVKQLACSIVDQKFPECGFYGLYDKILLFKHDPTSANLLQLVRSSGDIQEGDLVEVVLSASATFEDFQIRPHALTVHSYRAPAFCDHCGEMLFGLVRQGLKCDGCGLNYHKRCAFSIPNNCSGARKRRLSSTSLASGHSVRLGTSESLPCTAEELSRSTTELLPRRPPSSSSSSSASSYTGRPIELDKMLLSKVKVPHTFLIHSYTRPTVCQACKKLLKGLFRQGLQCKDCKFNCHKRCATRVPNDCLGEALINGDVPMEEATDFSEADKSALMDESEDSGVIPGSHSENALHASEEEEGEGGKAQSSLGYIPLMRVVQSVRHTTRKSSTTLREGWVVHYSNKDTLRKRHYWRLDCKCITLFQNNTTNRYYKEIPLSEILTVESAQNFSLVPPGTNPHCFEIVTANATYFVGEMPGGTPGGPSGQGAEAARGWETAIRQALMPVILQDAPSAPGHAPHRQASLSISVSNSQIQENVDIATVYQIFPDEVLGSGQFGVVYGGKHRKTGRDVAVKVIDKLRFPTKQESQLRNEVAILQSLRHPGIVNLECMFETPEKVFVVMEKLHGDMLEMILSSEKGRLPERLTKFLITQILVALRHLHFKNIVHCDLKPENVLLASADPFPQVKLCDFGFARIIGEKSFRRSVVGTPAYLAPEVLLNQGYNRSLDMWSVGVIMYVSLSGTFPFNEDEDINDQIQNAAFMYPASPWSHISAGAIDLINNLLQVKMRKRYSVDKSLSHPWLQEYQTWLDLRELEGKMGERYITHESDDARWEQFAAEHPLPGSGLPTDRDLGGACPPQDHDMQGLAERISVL

[2] = target: T2, Serine/threonine-protein kinase D3 (Homo sapiens) (UniProt O94806); conditions: at 0.1 µM
T2 sequence (whole entry): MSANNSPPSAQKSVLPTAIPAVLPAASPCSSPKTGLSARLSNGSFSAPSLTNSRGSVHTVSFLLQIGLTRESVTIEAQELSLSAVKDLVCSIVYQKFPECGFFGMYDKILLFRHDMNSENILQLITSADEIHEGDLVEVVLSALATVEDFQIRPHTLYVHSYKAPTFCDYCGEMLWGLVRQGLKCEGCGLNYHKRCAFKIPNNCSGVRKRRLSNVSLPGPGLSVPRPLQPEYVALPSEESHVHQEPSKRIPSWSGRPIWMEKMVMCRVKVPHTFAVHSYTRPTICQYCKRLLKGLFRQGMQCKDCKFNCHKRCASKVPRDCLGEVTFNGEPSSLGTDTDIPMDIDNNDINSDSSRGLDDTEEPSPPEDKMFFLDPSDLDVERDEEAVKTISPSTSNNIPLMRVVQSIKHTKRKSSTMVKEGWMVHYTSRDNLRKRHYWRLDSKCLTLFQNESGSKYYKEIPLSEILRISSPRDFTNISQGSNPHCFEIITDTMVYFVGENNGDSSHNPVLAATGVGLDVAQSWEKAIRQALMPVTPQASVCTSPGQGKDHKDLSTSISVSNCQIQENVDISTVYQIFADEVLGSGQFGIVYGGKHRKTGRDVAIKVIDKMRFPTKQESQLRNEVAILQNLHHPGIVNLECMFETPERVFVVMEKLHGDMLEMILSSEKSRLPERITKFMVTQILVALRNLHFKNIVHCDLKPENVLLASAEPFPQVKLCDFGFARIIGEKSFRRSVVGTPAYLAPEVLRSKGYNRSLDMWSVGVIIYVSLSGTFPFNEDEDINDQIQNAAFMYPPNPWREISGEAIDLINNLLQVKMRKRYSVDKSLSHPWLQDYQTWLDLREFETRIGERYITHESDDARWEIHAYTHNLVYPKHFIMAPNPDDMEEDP

[3] = target: T2, Serine/threonine-protein kinase D3 (Homo sapiens); conditions: at 1 µM
[4] = target: T3, cGMP-dependent protein kinase 1 (Homo sapiens) (UniProt Q13976); conditions: at 0.1 µM
T3 sequence (whole entry): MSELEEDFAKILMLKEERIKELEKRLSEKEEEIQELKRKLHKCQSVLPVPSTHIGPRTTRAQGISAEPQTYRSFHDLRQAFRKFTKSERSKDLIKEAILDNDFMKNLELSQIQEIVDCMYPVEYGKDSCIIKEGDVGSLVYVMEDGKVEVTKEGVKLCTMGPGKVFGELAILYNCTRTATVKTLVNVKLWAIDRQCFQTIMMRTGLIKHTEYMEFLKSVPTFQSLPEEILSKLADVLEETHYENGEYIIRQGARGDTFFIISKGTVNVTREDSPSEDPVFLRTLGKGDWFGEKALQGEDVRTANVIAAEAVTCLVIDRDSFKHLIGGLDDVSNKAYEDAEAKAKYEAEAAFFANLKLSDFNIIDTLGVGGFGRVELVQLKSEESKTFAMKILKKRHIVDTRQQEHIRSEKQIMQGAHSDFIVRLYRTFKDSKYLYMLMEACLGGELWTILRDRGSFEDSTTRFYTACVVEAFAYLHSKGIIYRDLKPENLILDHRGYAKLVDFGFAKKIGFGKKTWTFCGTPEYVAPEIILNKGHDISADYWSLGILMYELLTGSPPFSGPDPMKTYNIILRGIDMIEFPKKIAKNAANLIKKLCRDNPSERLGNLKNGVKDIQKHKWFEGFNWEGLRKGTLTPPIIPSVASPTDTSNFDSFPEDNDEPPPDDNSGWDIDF

[5] = target: T3, cGMP-dependent protein kinase 1 (Homo sapiens); conditions: at 1 µM
[6] = target: T4, cGMP-dependent protein kinase 2 (Homo sapiens) (UniProt Q13237); conditions: at 0.1 µM
T4 sequence (whole entry): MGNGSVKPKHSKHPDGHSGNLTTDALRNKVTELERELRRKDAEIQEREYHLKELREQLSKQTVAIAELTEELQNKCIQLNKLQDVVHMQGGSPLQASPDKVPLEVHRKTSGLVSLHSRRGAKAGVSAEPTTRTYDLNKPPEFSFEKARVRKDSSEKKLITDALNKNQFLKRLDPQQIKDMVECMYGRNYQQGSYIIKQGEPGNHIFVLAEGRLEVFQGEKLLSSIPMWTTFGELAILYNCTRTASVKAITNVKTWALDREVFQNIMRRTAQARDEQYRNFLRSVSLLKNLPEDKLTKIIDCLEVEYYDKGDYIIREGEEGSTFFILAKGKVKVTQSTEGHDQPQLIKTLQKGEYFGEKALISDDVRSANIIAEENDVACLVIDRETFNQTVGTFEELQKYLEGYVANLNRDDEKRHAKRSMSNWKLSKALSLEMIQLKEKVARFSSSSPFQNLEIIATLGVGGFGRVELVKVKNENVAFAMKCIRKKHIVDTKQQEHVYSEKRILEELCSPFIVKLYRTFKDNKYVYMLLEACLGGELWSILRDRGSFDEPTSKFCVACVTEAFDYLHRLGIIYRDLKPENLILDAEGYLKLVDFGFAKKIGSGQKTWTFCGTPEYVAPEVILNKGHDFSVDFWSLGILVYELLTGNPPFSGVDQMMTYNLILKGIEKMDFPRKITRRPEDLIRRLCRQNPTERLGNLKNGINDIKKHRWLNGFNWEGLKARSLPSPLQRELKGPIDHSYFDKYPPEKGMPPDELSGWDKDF

[7] = target: T4, cGMP-dependent protein kinase 2 (Homo sapiens); conditions: at 1 µM
[8] = target: T5, cAMP-dependent protein kinase catalytic subunit PRKX (Homo sapiens) (UniProt P51817); conditions: at 0.1 µM
T5 sequence (whole entry): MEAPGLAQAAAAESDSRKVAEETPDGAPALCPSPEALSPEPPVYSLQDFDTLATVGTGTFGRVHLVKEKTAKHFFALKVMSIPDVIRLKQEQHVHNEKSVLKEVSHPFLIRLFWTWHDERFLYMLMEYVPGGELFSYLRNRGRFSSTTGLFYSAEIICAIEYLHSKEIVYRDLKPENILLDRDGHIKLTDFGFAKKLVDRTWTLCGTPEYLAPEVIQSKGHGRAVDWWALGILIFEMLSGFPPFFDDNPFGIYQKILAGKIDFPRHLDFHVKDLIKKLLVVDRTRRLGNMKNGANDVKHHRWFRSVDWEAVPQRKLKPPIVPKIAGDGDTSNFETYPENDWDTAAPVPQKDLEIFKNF

[9] = target: T5, cAMP-dependent protein kinase catalytic subunit PRKX (Homo sapiens); conditions: at 1 µM
[10] = target: Rho-associated protein kinase 1 (Homo sapiens) (UniProt Q13464); conditions: at 0.1 µM
[11] = target: Rho-associated protein kinase 1 (Homo sapiens) (UniProt Q13464); conditions: at 1 µM
[12] = target: Rho-associated protein kinase 2 (Homo sapiens) (UniProt O75116); conditions: at 0.1 µM
Chain of Rho-associated protein kinase 2 (Homo sapiens) (O75116 whole entry, looked up): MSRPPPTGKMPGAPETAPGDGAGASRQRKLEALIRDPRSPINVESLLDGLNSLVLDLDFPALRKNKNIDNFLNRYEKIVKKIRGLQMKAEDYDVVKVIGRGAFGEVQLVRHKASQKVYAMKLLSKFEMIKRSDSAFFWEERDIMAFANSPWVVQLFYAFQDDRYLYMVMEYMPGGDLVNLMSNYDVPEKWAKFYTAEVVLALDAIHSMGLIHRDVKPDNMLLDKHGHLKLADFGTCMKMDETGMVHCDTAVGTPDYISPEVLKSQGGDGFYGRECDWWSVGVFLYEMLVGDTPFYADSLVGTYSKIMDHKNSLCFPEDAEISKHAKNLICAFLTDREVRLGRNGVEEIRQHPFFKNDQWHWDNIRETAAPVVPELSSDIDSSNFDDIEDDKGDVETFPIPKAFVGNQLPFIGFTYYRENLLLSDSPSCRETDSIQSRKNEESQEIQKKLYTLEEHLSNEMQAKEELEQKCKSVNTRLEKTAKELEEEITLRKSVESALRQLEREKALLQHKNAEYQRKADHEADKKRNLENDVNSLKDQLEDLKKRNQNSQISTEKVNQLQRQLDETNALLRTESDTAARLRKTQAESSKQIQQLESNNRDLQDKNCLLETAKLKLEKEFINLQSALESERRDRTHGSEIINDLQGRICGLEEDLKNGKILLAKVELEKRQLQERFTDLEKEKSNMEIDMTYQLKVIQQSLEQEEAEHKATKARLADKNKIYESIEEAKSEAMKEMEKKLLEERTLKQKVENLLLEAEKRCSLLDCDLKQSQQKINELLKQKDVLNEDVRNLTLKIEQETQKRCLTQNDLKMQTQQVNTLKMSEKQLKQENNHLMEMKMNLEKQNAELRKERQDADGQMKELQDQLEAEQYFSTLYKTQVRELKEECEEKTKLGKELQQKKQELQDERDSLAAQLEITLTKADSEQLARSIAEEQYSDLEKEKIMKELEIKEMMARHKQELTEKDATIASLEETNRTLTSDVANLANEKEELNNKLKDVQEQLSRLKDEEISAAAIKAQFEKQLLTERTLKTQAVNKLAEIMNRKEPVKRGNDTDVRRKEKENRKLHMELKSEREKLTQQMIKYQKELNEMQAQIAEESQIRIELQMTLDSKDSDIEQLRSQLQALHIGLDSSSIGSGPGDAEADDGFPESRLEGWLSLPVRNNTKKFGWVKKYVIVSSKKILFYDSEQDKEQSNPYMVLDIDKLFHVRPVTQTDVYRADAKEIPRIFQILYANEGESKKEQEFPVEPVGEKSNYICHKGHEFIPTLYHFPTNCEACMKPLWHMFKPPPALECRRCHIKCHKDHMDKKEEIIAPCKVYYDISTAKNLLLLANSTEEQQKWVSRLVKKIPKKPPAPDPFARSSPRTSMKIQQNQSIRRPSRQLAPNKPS

[13] = target: Rho-associated protein kinase 2 (Homo sapiens) (UniProt O75116); conditions: at 1 µM
[14] = target: Ribosomal protein S6 kinase alpha-1 (Homo sapiens) (UniProt Q15418); conditions: at 0.1 µM
Chain of Ribosomal protein S6 kinase alpha-1 (Homo sapiens) (Q15418 whole entry): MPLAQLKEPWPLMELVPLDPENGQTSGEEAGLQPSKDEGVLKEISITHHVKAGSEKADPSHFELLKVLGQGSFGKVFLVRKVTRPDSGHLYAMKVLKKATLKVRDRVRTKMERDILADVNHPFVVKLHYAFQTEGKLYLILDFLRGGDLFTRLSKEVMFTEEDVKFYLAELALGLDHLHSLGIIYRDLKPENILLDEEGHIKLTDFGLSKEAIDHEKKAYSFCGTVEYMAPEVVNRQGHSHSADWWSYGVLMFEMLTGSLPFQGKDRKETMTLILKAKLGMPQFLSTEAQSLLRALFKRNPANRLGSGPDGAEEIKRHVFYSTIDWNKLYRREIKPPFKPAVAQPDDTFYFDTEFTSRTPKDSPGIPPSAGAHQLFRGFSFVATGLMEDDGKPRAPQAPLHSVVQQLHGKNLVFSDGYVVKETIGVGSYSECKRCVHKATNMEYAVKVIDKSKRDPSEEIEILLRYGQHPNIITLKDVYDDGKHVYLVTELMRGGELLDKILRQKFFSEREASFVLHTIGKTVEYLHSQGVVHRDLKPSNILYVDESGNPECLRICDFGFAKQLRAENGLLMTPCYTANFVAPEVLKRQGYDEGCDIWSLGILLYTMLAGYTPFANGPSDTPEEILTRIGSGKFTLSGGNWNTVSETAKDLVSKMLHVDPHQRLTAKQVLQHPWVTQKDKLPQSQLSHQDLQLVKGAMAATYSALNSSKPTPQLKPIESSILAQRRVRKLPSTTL

[15] = target: Ribosomal protein S6 kinase alpha-1 (Homo sapiens) (UniProt Q15418); conditions: at 1 µM
[16] = target: Ribosomal protein S6 kinase alpha-3 (Homo sapiens) (UniProt P51812); conditions: at 0.1 µM
Chain of Ribosomal protein S6 kinase alpha-3 (Homo sapiens) (P51812 whole entry): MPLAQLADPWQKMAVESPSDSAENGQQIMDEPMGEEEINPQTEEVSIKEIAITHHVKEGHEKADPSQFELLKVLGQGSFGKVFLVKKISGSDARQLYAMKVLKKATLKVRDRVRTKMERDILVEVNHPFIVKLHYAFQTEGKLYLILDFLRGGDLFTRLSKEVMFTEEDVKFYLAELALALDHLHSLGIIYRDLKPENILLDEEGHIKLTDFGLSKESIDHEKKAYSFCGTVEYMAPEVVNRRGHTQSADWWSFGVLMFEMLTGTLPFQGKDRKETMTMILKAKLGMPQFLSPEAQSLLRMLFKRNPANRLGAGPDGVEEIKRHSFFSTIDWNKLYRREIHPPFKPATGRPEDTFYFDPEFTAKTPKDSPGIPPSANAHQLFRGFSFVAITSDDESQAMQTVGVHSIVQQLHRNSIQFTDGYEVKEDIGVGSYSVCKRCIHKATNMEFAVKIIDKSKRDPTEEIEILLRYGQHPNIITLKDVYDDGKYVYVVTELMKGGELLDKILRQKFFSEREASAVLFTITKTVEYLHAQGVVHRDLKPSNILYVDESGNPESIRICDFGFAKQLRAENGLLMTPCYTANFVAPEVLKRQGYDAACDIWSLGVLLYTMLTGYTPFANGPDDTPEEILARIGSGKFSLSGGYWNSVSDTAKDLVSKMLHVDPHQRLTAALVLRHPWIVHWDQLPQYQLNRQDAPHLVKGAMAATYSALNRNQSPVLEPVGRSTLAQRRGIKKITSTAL

[17] = target: Ribosomal protein S6 kinase alpha-3 (Homo sapiens) (UniProt P51812); conditions: at 1 µM
[18] = target: Ribosomal protein S6 kinase alpha-2 (Homo sapiens) (UniProt Q15349); conditions: at 0.1 µM
Chain of Ribosomal protein S6 kinase alpha-2 (Homo sapiens) (Q15349 whole entry): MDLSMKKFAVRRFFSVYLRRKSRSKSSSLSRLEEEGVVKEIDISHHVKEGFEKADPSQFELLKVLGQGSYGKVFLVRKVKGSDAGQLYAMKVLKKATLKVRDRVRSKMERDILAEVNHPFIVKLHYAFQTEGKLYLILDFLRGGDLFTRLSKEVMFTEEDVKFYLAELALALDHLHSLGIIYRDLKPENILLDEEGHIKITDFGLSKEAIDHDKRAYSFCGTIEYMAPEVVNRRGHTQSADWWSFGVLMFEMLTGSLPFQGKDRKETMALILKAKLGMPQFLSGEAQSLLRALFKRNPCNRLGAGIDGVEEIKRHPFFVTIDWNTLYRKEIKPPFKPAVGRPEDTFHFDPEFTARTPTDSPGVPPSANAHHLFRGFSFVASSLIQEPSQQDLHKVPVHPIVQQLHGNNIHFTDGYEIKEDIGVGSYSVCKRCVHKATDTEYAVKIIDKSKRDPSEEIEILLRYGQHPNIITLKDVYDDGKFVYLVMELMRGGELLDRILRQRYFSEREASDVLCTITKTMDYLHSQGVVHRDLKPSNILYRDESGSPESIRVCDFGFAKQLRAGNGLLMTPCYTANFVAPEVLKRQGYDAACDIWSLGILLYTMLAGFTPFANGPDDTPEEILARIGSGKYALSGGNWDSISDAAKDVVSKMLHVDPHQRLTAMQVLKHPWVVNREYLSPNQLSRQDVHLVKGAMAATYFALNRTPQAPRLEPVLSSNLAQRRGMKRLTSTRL

[19] = target: Ribosomal protein S6 kinase alpha-2 (Homo sapiens) (UniProt Q15349); conditions: at 1 µM
[20] = target: Ribosomal protein S6 kinase alpha-6 (Homo sapiens) (UniProt Q9UK32); conditions: at 0.1 µM;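 note: reported value is the mean inhibition of RSK4, from the GSK PKIS kinase inhibitor screen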
Chain of Ribosomal protein S6 kinase alpha-6 (Homo sapiens) (Q9UK32 whole entry): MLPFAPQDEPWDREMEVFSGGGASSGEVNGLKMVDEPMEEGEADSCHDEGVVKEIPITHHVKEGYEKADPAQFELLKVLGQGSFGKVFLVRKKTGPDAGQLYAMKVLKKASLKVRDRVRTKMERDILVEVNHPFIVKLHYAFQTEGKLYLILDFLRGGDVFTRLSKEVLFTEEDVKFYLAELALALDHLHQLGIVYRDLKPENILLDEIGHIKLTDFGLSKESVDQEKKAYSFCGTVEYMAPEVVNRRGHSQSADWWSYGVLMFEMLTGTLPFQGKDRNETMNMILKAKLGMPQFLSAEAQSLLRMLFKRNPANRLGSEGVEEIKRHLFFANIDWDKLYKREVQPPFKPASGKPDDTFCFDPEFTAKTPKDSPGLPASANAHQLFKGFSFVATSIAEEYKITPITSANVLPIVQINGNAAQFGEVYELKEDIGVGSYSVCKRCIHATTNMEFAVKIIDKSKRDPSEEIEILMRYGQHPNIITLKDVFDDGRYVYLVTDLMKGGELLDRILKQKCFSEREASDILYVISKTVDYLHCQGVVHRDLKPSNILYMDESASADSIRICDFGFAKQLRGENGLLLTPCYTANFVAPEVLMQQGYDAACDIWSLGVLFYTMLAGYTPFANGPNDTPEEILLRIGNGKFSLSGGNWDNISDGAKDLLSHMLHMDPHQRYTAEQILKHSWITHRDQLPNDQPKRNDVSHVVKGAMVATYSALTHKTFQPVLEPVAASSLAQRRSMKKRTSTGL

Compound | inhibition [1] [%] | inhibition [2] [%] | inhibition [3] [%] | inhibition [4] [%] | inhibition [5] [%] | inhibition [6] [%] | inhibition [7] [%] | inhibition [8] [%] | inhibition [9] [%] | inhibition [10] [%] | inhibition [11] [%] | inhibition [12] [%] | inhibition [13] [%] | inhibition [14] [%] | inhibition [15] [%] | inhibition [16] [%] | inhibition [17] [%] | inhibition [18] [%] | inhibition [19] [%] | inhibition [20] [%]
COc1cc(Nc2nccc(Nc3ccc4c(C)n[nH]c4c3)n2)cc(OC)c1OC | 2.94 | 1.3 | 2.54 | 3.29 | 3.61 | 2.12 | 2.71 | 0.71 | -0.26 | 2.06 | 7.47 | 1.83 | 12.1 | -0.21 | -0.01 | 1.04 | 0.03 | 0.87 | 0.74 | 1.26
CCc1nn2ncccc2c1-c1ccnc(NC2CC2)n1 | 3.14 | 1.73 | 2.57 | 1.92 | 3.59 | 0.96 | 3.27 | 1.66 | 0.72 | 0.66 | 1.83 | 1.74 | 2.93 | 1.29 | 2.08 | 1.54 | 0.91 | 3.18 | 2.75 | 1.44
CCCN(CCS(C)(=O)=O)Cc1ccc(-c2ccc3ncnc(Nc4ccc(OCc5cccc(F)c5)c(Cl)c4)c3c2)o1 | 1.95 | 1.29 | 2.73 | 1.66 | 1.47 | 0.95 | 1.07 | 1.89 | 1.27 | 0.42 | 0.05 | 1.92 | 2.01 | 1.36 | 0.68 | 0.4 | 0.24 | 1.59 | 1.46 | 1.43
CC1=C(C(=O)Nc2cc(Cl)c3[nH]ncc3c2)C(c2ccc(C(F)(F)F)cc2)CC(=O)N1 (stereo not given) | 7.46 | 4.09 | 7.2 | 27.6 | 67.9 | 16.9 | 59.7 | 44.8 | 79.7 | 70.7 | 84 | 72.3 | 85.8 | 27.8 | 68.7 | 22.3 | 65.5 | 13.1 | 53.4 | 7.7
CCCN1CCC(c2ccc(Nc3nc(Nc4cc(F)ccc4C(N)=O)c4cc[nH]c4n3)c(OC)c2)CC1 | 75.7 | 13.6 | 65.9 | 9.75 | 46.5 | 8.54 | 47 | 1.4 | 4.23 | 17.2 | 64.6 | 19.9 | 69.8 | 37.4 | 69.7 | 26.5 | 66.8 | 12 | 53.5 | 23.4
N#Cc1c(NC(=O)CN2CCOCC2)sc2c1CCCC2 | 6.36 | 4.08 | 6.46 | 3.2 | 4.74 | 2.59 | 2.65 | 2.18 | 3.49 | 0.84 | 0.87 | 5.37 | 3.55 | 2.13 | 3.62 | 1.56 | 0.9 | 1.89 | 1.68 | 1.4
